In PubChem BioAssay AID743192 (National Center for Advancing Translational Sciences (NCATS), 2013):
Activity calls are given as the source filed them. Calls follow the shape of the dose curve; as a rule, active = well fitted curve in the direction sought with a large enough effect; inactive = no such curve, though single readings can be large or run the other way.

These compounds were tested against L-lactate dehydrogenase B chain (Homo sapiens) (UniProt P07195) (assay: Extended Characterization of HPGD Inhibitors: Counterscreen Against LDHB). Details: LDHB enzyme, diaphorase/resazurin coupled fluorescence; series mostly up to 114 µM.
Sequence of L-lactate dehydrogenase B chain (Homo sapiens) (P07195 whole entry, looked up): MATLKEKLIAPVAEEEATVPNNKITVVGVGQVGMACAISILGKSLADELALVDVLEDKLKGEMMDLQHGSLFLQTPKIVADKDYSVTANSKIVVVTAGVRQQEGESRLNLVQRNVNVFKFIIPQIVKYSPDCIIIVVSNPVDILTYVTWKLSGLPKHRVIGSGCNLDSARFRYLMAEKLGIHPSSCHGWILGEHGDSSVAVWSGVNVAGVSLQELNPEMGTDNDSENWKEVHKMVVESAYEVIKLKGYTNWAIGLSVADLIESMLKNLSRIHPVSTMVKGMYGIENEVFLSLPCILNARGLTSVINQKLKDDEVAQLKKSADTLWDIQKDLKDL
Text: The central role of HPGD is to inactivate prostaglandins such as prostaglandin E2 (PGE2) or prostaglandin D2 (PGD2). These prostaglandins are involved in a number of processes, including inflammation, differentiation, and cellular signaling, which makes HPGD an important target for pharmacological intervention. A number of prostaglandins of particular biological interest have been identified as substrates of HPGD. […] Over-production of PGE2 has been reported to promote tumor-associated neovascularization, cell proliferation, and tumor growth. […] In order to further characterize the compounds, we ran them against an LDHB counterscreen. LDHA converts pyruvate to lactate while regenerating NAD+ from NADH. LDHA enzymatic activity is then coupled to the activity of diaphorase, which reversibly catalyzes the reaction of NAD+ to NADH while simultaneously reducing resazurin to the fluorescent resorufin. This change in fluorescence signal (excitation 544 nm; emission, 590 nm) was monitored using the ViewLux CCD imager (Perkin Elmer). Data were normalized against no enzyme control wells and no compound control wells. NIH Chemical Genomics Center [NCGC] NIH Molecular Libraries Probe Centers Network [MLPCN] MLPCN Grant: MH084681 Assay Submitter (PI): Structural Genomics Consortium
3 uL of LDHB enzyme in assay buffer are added to plate before 23 nL of compound/control are pinned into the solution. After a 15 min incubation, 1 uL of NADH (60 uM final) and sodium pyruvate (160 uM final) are added, incubated at 8 min at RT before another 1 uL of Diaphorase / Resazurin is added. The plate is read on the ViewLux after a 10 min RT incubation

SMILES | outcome
O=C(c1ccc2c(c1)ncn2-c1cccc(C(F)(F)F)c1)N1CCCCC1 | inactive
COc1ccc(-n2cnc3cc(C(=O)N4CCCCC4)ccc32)cc1 | inactive
Cc1cc(-c2nnc3n2CCCCC3)c(C)n1-c1ccc(Cl)c(Cl)c1 | inactive
Cc1ccc(-n2c(C)cc(-c3nnc4n3CCCCC4)c2C)cc1 | inactive
Cc1cccc(-n2cnc3cc(C(=O)N4CCCC(C(F)(F)F)C4)ccc32)c1 (stereo not given) | inactive
Cc1cc(-c2nnc3n2CCCCC3)c(C)n1-c1cccc(C(F)(F)F)c1 | inactive
Cc1cc(-c2nnc3n2CCCCC3)c(C)n1-c1cccc(C#N)c1 | inactive
Cc1cccc(-n2cnc3cc(C(=O)N4CCCC(C)(C)C4)ccc32)c1 | inactive
Cc1cc(-c2nnc3n2CCCCC3)c(C)n1-c1cccc(Cl)c1 | inactive
O=C(c1ccc2c(c1)ncn2-c1cccc(Cl)c1)N1CCCCC1 | inactive
